# In all, about 10,000 compounds went through this assay and about 320 (3.2%) were called active. The sample as a whole holds a higher share of actives than the screen did. Values without a mark were called inactive. Rule as the data show it: active = CPE inhibition mostly above about 9.1% (no sharp cut-off); inactive = mostly below about 7.2%.
# Assay: Dengue virus cytopathic effect inhibitors, cell-based, CPE readout, HTS (AID 540333)
# Conditions: Dengue virus CPE inhibition in host cells, at 20 µM; hits give high values
row,Structure (SMILES),CPE inhibition
1,CN(C)S(=O)(=O)c1cc(NC(=O)COC(=O)Cc2ccccc2)ccc1Cl,inactive
2,O=C(N/N=C/c1c(O)n(CCc2ccccc2)c(=O)[nH]c1=O)c1ccncc1,0.65%
3,CCCc1nc2ccc(Br)cc2c(=O)n1-c1ccc([N+](=O)[O-])c(C(F)(F)F)c1,0.98%
4,Cc1ccc(CN2C(=O)CN=C(c3ccccc3)c3ccccc32)cc1,9.14% (active)
5,O=C1CN=C(c2ccccc2)c2cc(Br)ccc2N1Cc1cc(=O)n2ccccc2n1,0.155%
6,COC(=O)C1=C(c2cc3ccccc3o2)C[C@@H]2CC[C@H]1N2C(=O)NCc1cccc2ccccc12,16.2% (active)
7,CCCNC(=O)N1[C@H]2CC[C@@H]1C(C(=O)OC)=C(c1cc3ccccc3o1)C2,4.1%
8,COC(=O)C1=C(c2ccc3ccccc3c2)C[C@@H]2CC[C@H]1N2C(=O)NC1Cc2ccccc2C1,6.91%
9,CN1c2ccc([N+](=O)[O-])cc2CC2(C(=O)NC(=O)NC2=O)C1c1ccccc1 (stereo not given),inactive
10,CN1c2ccc([N+](=O)[O-])cc2CC2(C(=O)NC(=O)N(c3ccccc3)C2=O)C1c1ccccc1 (stereo not given),15.4% (active)
11,O=C(Nc1ccccc1)c1c(O)[nH]c(=O)[nH]c1=O,inactive
12,COC(=O)C1=C(c2ccc(F)cc2F)C[C@@H]2CC[C@H]1N2C(=O)NC(C)C,inactive
13,O=C(NCCCN1CCOCC1)C(Cl)(Cl)Cl,inactive
14,CC(C)N1C(=O)NC(=O)C2(Cc3cc([N+](=O)[O-])ccc3N(C)C2c2ccccc2)C1=O (stereo not given),1.19%
15,N#CC(C#N)=Cc1ccc(-c2ccccc2F)o1,12.6% (active)
16,COC(=O)C1=C(c2ccc(F)cc2F)C[C@@H]2CC[C@H]1N2C(=O)NCCOc1ccccc1Cl,3.74%
17,Cc1c(C(c2ccc(O)cc2)c2c(O)c3ccccc3oc2=O)c(=O)n(-c2ccccc2)n1C (stereo not given),0.205%
18,CC(ON1CC1(C(F)(F)F)C(F)(F)F)(C(N)=O)C(N)=O (stereo not given),0.53%
19,O=C(N/N=C/c1c(O)n(CCC2=CCCCC2)c(=O)[nH]c1=O)c1ccccc1,0.065%
20,c1ccc(-c2[nH]c(-c3ccccc3)[n+](CC3CO3)c2-c2ccccc2)cc1 (stereo not given),16.7% (active)
21,COc1ccc(/C=C/C(=O)c2c(O)n(CCC3=CCCCC3)c(=O)[nH]c2=O)cc1,9.38% (active)
22,COC(=O)C1=C(c2ccc(S(C)(=O)=O)cc2)C[C@@H]2CC[C@H]1N2C(=O)NCc1ccc(C(F)(F)F)cc1,0.31%
23,COC(=O)C1=C(c2ccc(C(C)=O)cc2)C[C@@H]2CC[C@H]1N2C(=O)N1CCCCC1,inactive
24,CCOC(=O)CCCCCNC(=O)c1c(O)[nH]c(=O)[nH]c1=O,inactive
25,CN1C(=O)C(=Cc2ccc(N3CCOCC3)o2)C(=O)N(C)C1=O,inactive
26,O=C(/C=C/c1ccc2c(c1)OCO2)c1c(O)n(CCC2=CCCCC2)c(=O)[nH]c1=O,4.09%
27,Cc1ccc(-n2c(O)c(/C=N/N3CCOCC3)c(=O)[nH]c2=S)cc1,0.115%
28,COC(=O)C1=C(c2cc3ccccc3o2)C[C@@H]2CC[C@H]1N2C,0.83%
29,CCC(=NCCC(c1ccccc1)c1ccccc1)c1c(O)[nH]c(=O)[nH]c1=O,2.3%
30,C/C(=N\Nc1ccccc1)c1c(O)n(Cc2ccccc2)c(=O)[nH]c1=O,inactive
